# Experimental data reported in PubChem BioAssay (NCATS).
# Results filed as inconclusive are left out. Unmarked numbers belong to inactive results. The source made the active and inactive calls. The call rests on the fitted dose curve; in most records, active means well fitted cell-killing curve with a large enough effect; inconclusive means small, poorly fitted or top-dose-only effect; inactive means no such curve, though single readings can be large or run the other way.
# Experiment: Cell Viability - LYMP2-001 (AID 921); further: nearly all actives have a fitted effect of over 70% in size;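 on activity change, negative = cytotoxic: 0% = DMSO only and full inhibition = tetraoctylammonium bromide control wells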
# Details: LYMP2-001 lymphoblastoid cell viability; series mostly up to 92.2 µM; activity change, negative = cytotoxic: at the top concentration
# Source text: NIH Chemical Genomics Center [NCGC]
# NIH Molecular Libraries Screening Centers Network [MLSCN]
# National Institutes of Environmental Health Sciences [NIEHS]
# National Toxicology Program [NTP]
# We have developed a 1536-well cell-based assay for quantitative high throughput screening (qHTS) against a number of cell lines to determine in vitro cytotoxicity of small molecules. This particular assay uses a human lymphoblastoid cell line (LYMP2-001) purchased from Coriell Institute for Medical Research.
# NCGC Assay Protocol Summary:
# The CellTiter-Glo luminescent cell viability assay (Promega) is a homogeneous method to measure the number of viable cells in culture. The end point readout of this assay is based on quantitation of intracellular ATP, an indicator of metabolic activity, using the luciferase reaction. Luciferase catalyzes the oxidation of beetle Luciferin to oxyluciferin and light in the presence of ATP. The luminescent signal is proportional to amount of ATP present.
# Using the CellTiter-Glo luminescent cell viability assay, the amount of cellular ATP was measured in the lymphoblastoid cell line with complete culture medium following compound treatment for 24 hours. The assay was performed in opaque white Kalypsys 1536-well plates. In the screen, tetraoctylammonium bromide was used as positive control. Library compounds were measured for their ability to cause acute toxicity in the cell line, as reflected by a decrease in intracellular ATP levels, in a concentration-dependent manner. […] AC50 values were determined from concentration-response data modeled with the standard Hill equation.
# qHTS protocol for CellTiter Glo lymphoblastoid cellular assay
# [Step] [Parameter] [Value] [Description]
# 1. Reagent; 5 uL; 2500 lymphoblastoid cells/well
# 2. Time; 5 hr; 37 C incubation
# 4. Controls; 23 nL; Tetraoctylammonium bromide 6.4pM to 92 uM
# 5. Time; 24 hr; 37 C incubation
# 6. Reagent; 5 uL; CellTiter Glo reagent
# 7. Time; 30 min; Room Temperature
# 8. Detection; Luminescence; Viewlux plate reader
# Keywords: cell viability, cytotoxicity, lymphoblastoid cell line, luminescence, NTPHTS, NTPHTS_NCGC, NIEHS, DSSTox, MLSMR, MLSCN, NIH Roadmap, qHTS, NCGC
# Potency means the concentration at half of the fitted maximal effect.
SMILES,"activity change, negative = cytotoxic [%]",Potency
CC[C@H]1OC(=O)[C@H](C)[C@@H](O[C@H]2C[C@@](C)(OC)[C@@H](O)[C@H](C)O2)[C@H](C)[C@@H](O[C@@H]2O[C@H](C)C[C@H](N(C)C)[C@H]2O)[C@](C)(O)C[C@@H](C)CN(C)[C@H](C)[C@@H](O)[C@]1(C)O,-10.3,
Nc1ccc(N=Nc2ccccc2)c(N)n1,-12.9,
CC1=CCC2CC1C2(C)C (centres undefined),-7.08,
c1ccc2ccccc2c1,4.93,
Oc1ccc(/C=C/c2cc(O)cc(O)c2)cc1,-28.7,
OCc1ccccc1,7.21,
CCCCC,-9.51,
OCl,-16.8,
O=P(O)(O)O,-0.322,
Nc1ncnc2c1ncn2[C@H]1CC[C@@H](CO)O1,-9.59,
CCOC(C)OCC,-5.81,
OB(O)O,-14.3,
C=C1C(CCl)(CCl)C2(Cl)C(Cl)C(Cl)C1(Cl)C2(Cl)Cl (centres undefined),,39.8 µM (active)
COC(=O)c1ccccc1O,-28.9,
CO/N=C(/C(=O)N[C@@H]1C(=O)N2C(C(=O)O)=C(COC(N)=O)CS[C@H]12)c1ccco1,4.24,
OC[C@H]1O[C@@H]2O[C@H]3[C@H](O)[C@@H](O)[C@@H](O[C@H]4[C@H](O)[C@@H](O)[C@@H](O[C@H]5[C@H](O)[C@@H](O)[C@@H](O[C@H]6[C@H](O)[C@@H](O)[C@@H](O[C@H]7[C@H](O)[C@@H](O)[C@@H](O[C@H]1[C@H](O)[C@H]2O)O[C@@H]7CO)O[C@@H]6CO)O[C@@H]5CO)O[C@@H]4CO)O[C@@H]3CO,6.66,
O=c1n(CC2CO2)c(=O)n(CC2CO2)c(=O)n1CC1CO1 (centres undefined),,31.6 µM (active)

SMILES,"activity change, negative = cytotoxic [%]",Potency
C/C=C/C=C/C(=O)O,-17.7,
Nc1nccs1,-11,
Oc1cccc(O)c1O,-28,
OCC(O)CO,,inactive
CCCCO,,inactive
CC1=CC(=O)NS(=O)(=O)O1,-15.3,
CO,-1.98,
Cc1ccc(S(=O)(=O)O)cc1C,-30.5,
NCCN,9.71,
[O-][N+](=Nc1ccccc1)c1ccccc1,10.8,
Cc1ncc[nH]1,-0.974,
ClC(Cl)Cl,0.48,
CC(C)O,2.32,
C[C@H](CCC(=O)O)[C@H]1CC[C@H]2[C@@H]3[C@H](O)C[C@@H]4C[C@H](O)CC[C@]4(C)[C@H]3C[C@H](O)[C@]12C,3.15,
C[C@H]1O[C@@H](O[C@H]2[C@@H](O)C[C@H](O[C@H]3[C@@H](O)C[C@H](O[C@H]4CC[C@@]5(C)[C@H](CC[C@@H]6[C@@H]5C[C@@H](O)[C@]5(C)[C@@H](C7=CC(=O)OC7)CC[C@]65O)C4)O[C@@H]3C)O[C@@H]2C)C[C@H](O)[C@@H]1O,,0.316 µM (active)
C[C@H](CCC(=O)O)[C@H]1CC[C@H]2[C@@H]3CC[C@@H]4C[C@H](O)CC[C@]4(C)[C@H]3C[C@H](O)[C@]12C,-12,
NC(N)=O,-20.9,
